Compound activity: PubChem BioAssay, National Center for Advancing Translational Sciences (NCATS)
Only some compounds are listed: those with a hit (about 3.2% of all), similar ones and a draw of the others.
GLP-1R inv ag: acts as inverse agonist at human GLP-1 receptor; HEK293 GLP-1R CRE-luciferase, luminescence, 24 h; GLP-1R form is constitutively active; AID 624417; 1.6% of 410,000 active; P43220; Potency, µM (titrated, usually from 38.3 µM), usual class: inhibitors; further: nearly all actives have a fitted effect of over 55% in size
Target sequence (P43220 whole entry, looked up): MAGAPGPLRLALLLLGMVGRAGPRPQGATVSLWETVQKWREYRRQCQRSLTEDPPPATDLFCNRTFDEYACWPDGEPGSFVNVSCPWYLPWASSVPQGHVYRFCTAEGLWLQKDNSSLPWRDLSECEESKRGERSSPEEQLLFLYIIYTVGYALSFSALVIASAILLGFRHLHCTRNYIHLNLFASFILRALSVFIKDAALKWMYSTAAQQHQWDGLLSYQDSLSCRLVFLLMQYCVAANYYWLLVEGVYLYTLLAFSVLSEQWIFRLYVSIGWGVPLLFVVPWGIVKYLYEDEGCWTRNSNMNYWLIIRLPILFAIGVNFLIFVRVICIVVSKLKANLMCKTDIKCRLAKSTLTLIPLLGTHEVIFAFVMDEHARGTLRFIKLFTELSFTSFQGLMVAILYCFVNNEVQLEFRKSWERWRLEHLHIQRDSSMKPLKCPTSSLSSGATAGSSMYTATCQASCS
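GLP-1R inverse agonism mode: basal reporter luminescence in engineered HEK293 cells measured after one day of compound exposure at 37 deg C, with a 12 min room-temperature detection step.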
GLP1R ag: activates the human GLP-1 receptor. P43220. HEK293 GLP-1R CRE-luciferase, luminescence, 4-6 h; cells express a hypersensitive GLP-1R form. Potency, µM (highest dose often 45.6 µM), usual class: activators. 0.007% of 380,000 active. AID 624172
HEK293 tox: cytotoxicity in counter-screen for GLP-1R inverse agonists; HEK293 cAMP-luciferase reporter cells, luminescence, 24 h; Potency, µM (series often up to 38.3 µM), hits mostly inhibitors; 0.13% of 410,000 active; AID 624418;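 further: loss of luciferase light is scored as toxicity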
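Compound-treated cells are incubated 24 hr at 37 deg C under 5% CO2 after a 12 hour attachment period, then luciferase detection reagent is added and luminescence is measured following 12 min at room temperature; lowered signal indicates toxicity.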
ClpP mod: qHTS Assay for Activators of ClpP; purified B. subtilis ClpP, FRET peptide cleavage, 20 min; Potency, µM (top dose mostly 57.5 µM); 1.9% of 340,000 active; AID 651965, 2013; active means well fitted falling curve with a large enough effect; inconclusive means small, poorly fitted or top-dose-only effect; inactive means no such curve, though single readings can be large or run the other way; further: the source files actives as falling curves though it sought activators and does not explain the sign; nearly all actives have a fitted effect of over 65% in size
Target sequence (P80244 whole entry, looked up): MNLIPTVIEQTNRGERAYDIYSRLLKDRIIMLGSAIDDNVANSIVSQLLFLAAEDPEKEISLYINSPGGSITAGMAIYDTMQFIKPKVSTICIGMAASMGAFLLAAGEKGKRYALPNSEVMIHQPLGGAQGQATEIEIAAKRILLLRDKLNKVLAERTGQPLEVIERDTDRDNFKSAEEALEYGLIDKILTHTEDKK
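Buffer: 100 mM Tris/HCl pH8, 100 mM KCl, 0.05% low protease BSA, 2.5% glycerol, 0.01% Tween-20. ClpP 10 microg/mL final; 20 min RT; delta FRET normalized to ADEP and DMSO controls.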
Hits are given with their value; – = inactive; ? = inconclusive; · = not tested or not shown. Unless noted, the call rests on the fitted dose curve; in most records, active means well fitted curve in the direction sought with a large enough effect; inconclusive means small, poorly fitted or top-dose-only effect, or another doubt; inactive means no such curve, though single readings can be large; an effect the other way counts as inactive or inconclusive.

SMILES | GLP-1R inv ag | GLP1R ag | HEK293 tox | ClpP mod
COc1ccccc1Nc1ncnc2scc(-c3ccc(F)cc3)c12 | – | · | – | 28µM
C=CCOc1ccccc1CN1CCC(C(=O)Nc2cccc(-c3ccn[nH]3)c2)CC1 | 7.9µM | – | ? | –
Cc1ccc2c(c1)Oc1ccc(NC(=O)CCl)cc1C(=O)N2 | 11.2µM | – | ? | ·
COc1ccc(NC(=O)CC2C(=O)N(c3ccc(F)cc3)C(=O)N2Cc2ccco2)cc1 (centres undefined) | – | · | – | –
COc1cc(OC)c(-c2nnc(-c3ccc(OC)c(OC)c3OC)o2)cc1OC | – | – | – | 28µM
CCc1ccc([C@@H]2CC=C(C(=O)O)[C@H](c3ccc(C(C)(C)C)cc3)N2S(=O)(=O)c2ccc(C)cc2)cc1 | 13µM | – | – | –
COc1ccccc1OCC1CNC(=O)O1 (centres undefined) | · | – | · | ·
COc1ccc(-c2ccccc2)cc1NCc1ccccc1C | ? | – | – | 13µM
CCn1nnc(NC(=O)c2cccc(-c3cc4ccccc4oc3=O)c2)n1 | – | – | – | 14.1µM
O=C(CCc1ccc(S(=O)(=O)NCc2ccccc2)cc1)NCc1cccnc1 | – | – | – | 14µM
Cc1ccc2c(CN(C)Cc3ccc(Cl)cc3)cc(=O)oc2c1 | ? | ? | – | ·
Cc1ccc(NC(=O)c2ccc(C)cc2)cc1 | ? | – | – | –
Cc1ccc(S[C@@H](CCN2CC[C@H](C(C)(C)C)CCC2=O)c2ccccc2)cc1 | 10µM | – | – | –
CSc1ccc(CN(C)C(=O)c2cccc(S(=O)(=O)NCc3ccccc3)c2)cc1 | 5.01µM | – | – | –
O=C(NCc1cccc(F)c1)c1ccc(CS(=O)c2ccccc2Cl)o1 (centres undefined) | – | · | – | –
COc1ccc(-c2nnc(SCC(=O)Nc3nc4ccccc4s3)n2C)cc1 | – | – | – | –
CC(C)(C)c1ccc(OCCCNC2CCCC2)cc1 | 10µM | – | ? | ·
CN(C)c1ccc(C=C2SC(=S)N(Cc3ccco3)C2=O)cc1 | – | – | – | –
Cc1ccc(C)c(NC(=O)CSc2nccn2-c2cccc(C)c2C)c1 | 12.6µM | · | – | –
CC(C)Sc1nc(N)c2c3c(sc2n1)CN(C)CC3 | – | – | – | 28µM
Cc1cccc(C(=O)Nc2nnc(S(=O)(=O)N(C)Cc3ccc(Cl)cc3)s2)c1 | ? | · | – | ?
CN(Cc1ccc(F)cc1)C(=O)c1cccc(S(=O)(=O)N2CCN(Cc3ccccc3)CC2)c1 | ? | – | – | ·
Cc1ccc(CNC(=S)NC2CCC(C(C)(C)C)CC2)cc1 (centres undefined) | ? | – | – | –
Cc1ccc(C)n1-c1nnc(N2CCC(C(=O)Nc3ccccc3Br)CC2)s1 | – | · | – | –
Cc1ccc(Cl)cc1NC(=O)CSc1nc2c(c(=O)[nH]1)CN(Cc1ccccc1)CC2 | – | · | – | –
SMILES | GLP-1R inv ag | GLP1R ag | HEK293 tox | ClpP mod
CCOC(=O)N1CCN(c2ccccc2OC)CC1 | – | – | – | –
COc1ccc(CC2S/C(=N/N=C/c3ccc(O)cc3)NC2=O)cc1 (centres undefined) | – | – | – | ·
CCOc1ccc2[nH]c(=O)c(CN(CCO)C(=O)c3ccc(OC)c(OC)c3)cc2c1 | – | – | – | 28.2µM
CCCOc1ccc(C(O)C(CN2CCOCC2)c2ccccc2)cc1 (centres undefined) | ? | – | – | –
CCCC(c1nnnn1CC1CCCO1)N1CCN(c2cc(Cl)ccc2C)CC1 (centres undefined) | 8.9µM | – | – | –
COc1ccc(CNC(=O)[C@]2(C)CCC[C@@]3(C)C4CC[C@@]5(C)C[C@]4(CCC32)CC5=O)cc1 (some centres undefined) | 10µM | – | – | –
c1ccc(C(Cc2nc(-c3ccccn3)no2)c2ccccc2)cc1 | 10µM | – | – | –
COc1ccc(-c2c3c(nc4sc5c(=O)[nH]c(C)nc5c24)CCC3)cc1 | – | – | – | 28µM
CCOC(=O)c1ccc(Nc2nc3ccccc3n3c(C)nnc23)cc1 | – | · | – | –
Cc1ccccc1NC(=O)c1c(C)oc2ccc(O)c(CN3CCCCCC3)c12 | ? | · | – | –
Cc1cccc(NC(=O)c2cc(CN3CCOCC3)on2)c1C | – | · | – | –
Nc1c(C(=O)NCc2ccc(F)cc2)c2nc3ccccc3nc2n1CCCN1CCOCC1 | ? | – | – | 35µM
CCOC(=O)c1cnc(-n2nc(C)cc2C)nc1NC1CCCCC1 | 1.26µM | – | 1µM | –
Cc1nc(SCC(=O)NCc2ccco2)c2c3c(sc2n1)CCCC3 | – | – | – | –
O=C(NCc1ccco1)c1ccc2c(c1)N(Cc1ccc(Cl)cc1)C(=O)c1ccccc1S2(=O)=O | – | – | – | –
COC(=O)c1cc2c(ccn2-c2ccc(F)cc2)n1C(C)C | – | – | – | ?
Cc1c(NC(=O)COC(=O)c2cc3c4ccccc4n(C)c3s2)c(=O)n(-c2ccccc2)n1C | – | – | – | 25µM
CC(=O)c1c(C)nn(-c2ccccc2)c1C | – | – | ? | ·
CC(C)(C)OC(=O)N1CCC(c2c(C(=O)NCc3ccco3)cnn2-c2ccc(F)cc2F)CC1 | – | · | – | –
Cc1cc(=O)oc2cc(OCC(=O)NCc3ccncc3)ccc12 | – | – | – | 22µM
COc1ccccc1CN(C)C(=O)C(NC(=O)Cc1cccc2ccccc12)C(C)C (centres undefined) | 10µM | – | ? | ·
O=C(NCC(c1cccnc1)N1CCc2ccccc21)c1ccc(Cl)cc1 (centres undefined) | ? | · | – | –
N#Cc1nc(-c2ccco2)oc1NCCN1CCOCC1 | – | – | – | 12.6µM
Cc1cc(=O)oc2cc(OCC(=O)NCCc3ccccc3)ccc12 | – | – | – | ·
O=C(Nc1ccc(C(=O)N2CCN(c3ccc(Cl)cc3)CC2)cc1)c1nsc2ccccc12 | 6.3µM | · | – | –
SMILES | GLP-1R inv ag | GLP1R ag | HEK293 tox | ClpP mod
CCc1nc(NCCC(C)C)c(C#N)c2c1CCCC2 | – | – | – | 16µM
Cc1ccc2c(c1)-c1cc(C)nn1C(c1cc(Br)ccc1O)N2 (centres undefined) | – | · | – | –
CC(C)Sc1nc2sc3c(c2c2nnc(SCC(=O)NCc4ccco4)n12)CCCC3 | ? | – | – | 32µM
Cc1cc(OCC(=O)N2CCN(c3ccccn3)CC2)c(C)cc1Br | ? | – | – | 35µM
CCn1c(=S)sc2c(=O)n(CC(=O)Nc3cccc(Cl)c3)c(C)nc21 | 7.9µM | – | ? | –
CC(=O)N1CCC2(CC1)OC(=O)C(C)=C2C(=O)Nc1ccccc1C(F)(F)F | – | · | – | –
CCSc1n[nH]c2nc3c(c(=O)n12)C1(CCCC1)Cc1ccccc1-3 | ? | – | – | 14.1µM
Cc1ccc2c(c1)C(Cc1ccccc1F)C(=O)N2 (centres undefined) | – | · | – | –
COc1ccc(N2CCN(S(=O)(=O)CCNC(=O)c3c(F)cccc3Cl)CC2)cc1 | – | · | – | –
Oc1ccccc1C1NN=C(c2ccccc2)S1 (centres undefined) | ? | – | ? | 7.08µM
Cc1ccc2c(c1)c(=O)c(C(=O)c1ccc3c(c1)OCO3)cn2Cc1ccc(Cl)cc1 | ? | · | – | –
Cc1ccc(NS(=O)(=O)c2cc(NC(=O)C(C)Oc3ccccc3)ccc2C)c(C)c1 (centres undefined) | 10µM | – | – | –
